Measurements: paper PMC5540273 (PLoS ONE, 2017)

The molecules below were run on TGFBR1. Conditions: concentration: 1 μM, replicates: in singlicate; n = 1.
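Further: KINOMEscan kinase panel screen.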

Row | Structure (SMILES) | %Inh [%]
1 | Cc1nnc(-c2ccc3occ(-c4ccc(S(C)=O)cc4)c3c2)[nH]1 (centres unmarked) | 10
2 | Cn1ccc2ncnc(Oc3ccc(Nc4nc5ccccc5[nH]4)cc3)c21 | 0
3 | COc1cc2ncn(-c3cc(OCC4CCCO4)c(C(N)=O)s3)c2cc1OC (centres unmarked) [GSK204607] | 4
4 | Cc1cccc(-c2nc(-c3ccc(S(C)(=O)=O)cc3)sc2-c2ccnc(NCCc3ccccc3)c2)c1 | 26
5 | COC(=O)c1c(-c2ccccc2)c2cc(C(=O)O)ccc2c(=O)n1Cc1ccccc1 | 21
6 | Cl.Oc1ccc(-c2nc(-c3ccccc3)[nH]c2-c2ccncc2)cc1 [SB-428218] | 60
7 | CC(=O)Nc1nc2cnc(Nc3cc(NC(=O)c4cccc(CCC#N)c4)ccc3C)nc2s1 | 0
8 | O=C(Nc1n[nH]c2nc(-c3nccs3)c(Br)cc12)C1CCCC1 [SB-742609] | 31
9 | CCn1c(-c2ccccn2)nc2cnccc21 [SB-736398] | 21
10 | NC(=O)c1nnc2ccccc2c1N | 1
11 | COc1ccc(Nc2nccc(NCCNC(=O)Nc3ccccc3F)n2)cc1 [GSK1379901] | 3
12 | Cc1cc(N2Cc3ccccc3C2)nc(Nc2ccc(S(=O)(=O)N3CCOCC3)cc2)n1.Cl [GSK1669917] | 0
13 | CC1=C(C(=O)Nc2cc3cn[nH]c3cc2F)C(c2ccc(C(F)(F)F)cc2)CC(=O)N1 (centres unmarked) [GSK429286] | 0
14 | COC(=O)c1c(-c2ccccc2)c2cc(OC)ccc2c(=O)n1Cc1ccccc1 | 17
